# An excerpt weighted towards active compounds, which were near 1.2% of everything screened.
# NTR1 ag = NTR1 (human) agonism; P30989; NTR1-U2OS beta-arrestin-GFP spot imaging, agonist mode; activation, % at 20 µM; 0.17% of 330,000 active;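 active = activation at or above 40% of the spot to cytoplasm intensity ratio, with at least 20 cells analyzed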
# Target sequence (P30989 whole entry, looked up): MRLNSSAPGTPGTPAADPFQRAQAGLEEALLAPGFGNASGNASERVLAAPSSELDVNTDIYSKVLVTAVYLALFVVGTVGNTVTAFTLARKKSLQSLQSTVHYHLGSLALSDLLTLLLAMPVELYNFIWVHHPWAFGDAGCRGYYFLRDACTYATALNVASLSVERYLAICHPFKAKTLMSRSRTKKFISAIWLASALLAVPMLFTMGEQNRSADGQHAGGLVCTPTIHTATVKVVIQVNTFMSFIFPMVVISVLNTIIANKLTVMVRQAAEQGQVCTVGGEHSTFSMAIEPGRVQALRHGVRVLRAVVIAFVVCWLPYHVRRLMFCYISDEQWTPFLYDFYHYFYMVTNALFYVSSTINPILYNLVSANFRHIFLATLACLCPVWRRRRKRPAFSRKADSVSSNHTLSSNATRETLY
# Platelet DG rel = modulates dense granule release in human platelets; human platelet-rich plasma, SFLLRN dense granule ATP release, luminescence; inhibition, %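 (compounds screened at 7.5 µM in platelet-rich plasma)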; 0.22% of 300,000 active;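 active = mean replicate score, as percent of positive control, at or above 50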
# beta cell repl = induces beta-cell replication in MIN6 cells | MIN6 cells proliferation, ATPlite luminescence, 48 h; cells starved in 0.2% serum; 100% = growth in 10% serum | proliferation, % at 10 µM | 0.29% of 330,000 active | AID 2380;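 active = compounds whose signal lies at least 3.5 SD above the mean of all wells on their plate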
# GRK2 aptamer HTS = human GRK2 inhibition via aptamer displacement; bead flow cytometry, FAM-aptamer displacement from GRK2; 0.59% of 330,000 active; inhibition of aptamer binding, % at 10 µM; P25098;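 active = inhibition of aptamer binding above 40%, roughly 3 SD of noise, on plates passing a quality check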;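 also: median bead fluorescence of bound FAM aptamer so fluorescent compounds give negative values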
# A number is an active result; n = inactive; x = no result shown.
SMILES,NTR1 ag,Platelet DG rel,beta cell repl,GRK2 aptamer HTS
CC(C)COC(=O)C(C#N)c1nc2ccccc2nc1N1CCN(Cc2ccc3c(c2)OCO3)CC1 (configuration not stated),n,n,n,n
CC1CN2C(c3ccc([N+](=O)[O-])cc3)=CSC2=N1 (configuration not stated),n,n,n,x
COc1ccc(NC(=O)CN(C)C(=O)c2cc3c(s2)CCCCC3)cc1,n,n,n,n
COCCN(C(=O)COC(=O)c1ccc(C=O)cc1)c1c(N)n(Cc2ccccc2)c(=O)[nH]c1=O,n,n,n,n
COc1cc(/C=N/NC(=O)c2nonc2C)ccc1O,n,53,n,n
Cc1ccccc1CC(=O)Nc1ccc(S(=O)(=O)N2CCOCC2)cc1,n,n,n,n
Cc1ccc(NC(=O)CCCNC(=O)c2ccc(Cl)cc2)nc1,n,n,n,n
Cc1cccc(NC(=O)COc2ccc(/C=N\n3cnnc3)cc2)c1,n,n,n,43
NS(=O)(=O)c1ccc(NC(=O)CSc2n[nH]c(=O)n2C2CC2)cc1,n,x,n,n
COc1ccc(/C=C/c2nc3ccccc3n2C)cc1,n,113,n,n
CCN(CC)S(=O)(=O)c1ccc(Cl)c(NC(=O)COc2ccc3c(C)cc(=O)oc3c2)c1,n,n,n,100
Cc1cccc(NC(=O)CCCNC(=O)c2ccc(Cl)cc2)n1,n,54,n,n
CCOc1ccc(C(=O)NCc2ccc3c(c2)OCO3)cc1,n,n,n,n
Cc1nnc(N2C(=O)C(O)=C(C(=O)c3ccco3)C2c2ccc(C(C)(C)C)cc2)s1 (configuration not stated),n,52,n,n
CCOC(=O)c1c(NC(=O)C2CCCCC2C(=O)O)sc2c1CCCCC2 (configuration not stated),n,n,n,n
CCOC(=O)c1c(Nc2ccccc2)sc(/C=C2\C=Nc3ccccc32)c1O,n,n,n,n
O=C(Nc1ccc(-c2nc3ccccc3s2)cc1)C1=COCCO1,n,n,n,48
CCOC(=O)C1CCN(CC(=O)c2c(C)n(C)c3ccc(OC)cc23)CC1,n,n,n,n
COC(=O)C(C#N)c1nc2ccccc2nc1N1CCN(Cc2ccc3c(c2)OCO3)CC1 (configuration not stated),n,56,n,n
CCC(C)c1ccc(NC(=O)N2CCN(C(=O)C3CCCO3)CC2)cc1 (configuration not stated),n,n,n,n
COc1cc(NC(=O)c2ccccc2)c(OC)cc1NC(=O)CSc1[nH]c(=O)cc(C)c1C#N,n,71,n,n
Cc1ccc(/C=N/NC(=O)c2nn(C)cc2Cl)cc1,n,53,n,n
CC(=C/c1ccccc1)/C=N/n1c(-c2ccncc2)n[nH]c1=S,n,n,15,n
Cc1c(NC(=O)C(C)OC(=O)Cc2ccc(F)cc2)c(=O)n(-c2ccccc2)n1C (configuration not stated),n,n,n,n
CC(C)C(=O)Nc1ncc2c(n1)CC(c1cccs1)CC2=O (configuration not stated),n,65,n,n
SMILES,NTR1 ag,Platelet DG rel,beta cell repl,GRK2 aptamer HTS
COc1ccc(NC(=O)CN(C)C(=O)Cc2ccc3c(c2)CCC3)cc1,n,n,n,n
CCOc1ccc(NC(=O)c2cccc(-n3cccc3)c2)cc1S(=O)(=O)N1CCOCC1,n,x,n,43
C=CCn1c(=O)/c(=C2/Sc3ccccc3N2CC)s/c1=C1/C(=O)NN=C1C,n,n,n,42
Cc1ccc(-c2nc(SC(C)C(=O)N3CCOCC3)n[nH]2)cc1 (configuration not stated),n,61,n,n
O=C(N/N=C/c1ccccc1)C(=O)N/N=C/c1ccccc1,n,n,n,n
O=C(COC(=O)c1cc(Cl)ccc1O)Nc1ccccc1C(=O)NC1CC1,n,x,n,n
Cc1cnc(C(=O)OCC(=O)NCc2ccccc2)cn1,n,n,n,n
O=C1[C@@H](Oc2ccccc2)[C@@H](c2ccccc2)N1c1ccccc1,n,x,x,41
Cc1ccc2c(c1)C(=O)N1[C@H]3c4ccccc4OC[C@@H]3[C@H](c3ccccc3)[C@]1(C)C(=O)N2,n,x,n,93
N#Cc1c(NC(=O)C2CC=CCC2C(=O)O)sc2c1CCCCCC2 (configuration not stated),n,n,n,73
Cc1nnc(N/N=C\c2ccc(-c3cccc(C(=O)O)c3)o2)n1N,n,n,n,88
COc1cc(OC)cc(C(=O)Nc2nc(CC(=O)NC(C)c3ccccc3)cs2)c1 (configuration not stated),n,n,n,n
N/C(=N/OC(=O)c1ccccc1Cl)c1nonc1N,n,54,n,n
COC(=O)C(Cc1ccccc1)NC(=O)c1ccc(C)cc1 (configuration not stated),n,n,n,n
CCN1C=CC(=C2C(=O)c3ccccc3C2=O)C=C1,n,53,n,n

# Assay outcomes deposited in PubChem by several laboratories.
